Inconclusive results are not listed. Where a call stands in place of a potency, no number is given. The source made the active and inactive calls. The call rests on the fitted dose curve; in most records, active means well fitted cell-killing curve with a large enough effect in the repeat runs; inconclusive means weak or mixed curves; inactive means flat fitted curve, though single readings scatter.
Assay: qHTS assay to identify small molecule antagonists of the estrogen receptor beta (ER-beta) signaling pathway - cell viability counter screen (AID 1259382); further: nearly all actives have a fitted effect of over 55% in size
Details: ER-beta-UAS-bla HEK293T viability, CellTiter-Glo luminescence, 16 h; series mostly up to 92.4 µM
Source text: U.S. Tox21 Program National Center for Advancing Translational Sciences [NCATS] NIH Chemical Genomics Center [NCGC] U.S. Environmental Protection Agency [EPA] National Institutes of Environmental Health Sciences [NIEHS] National Toxicology Program [NTP] U.S. Food and Drug Administration [FDA] Tox21 Assay Overview: Estrogen receptor (ER), a nuclear hormone receptor, plays an important role in development, metabolic homeostasis and reproduction. Two subtypes of ER, ER-alpha and ER-beta, have similar expression patterns with some uniqueness in both types. Endocrine disrupting chemicals (EDCs) and their interactions with steroid hormone receptors like ER causes disruption of normal endocrine function. To identify the compounds that inhibit ER signaling, an ER-beta-UAS-bla GripTite cell line (Life Technologies, Madison, WI, USA) containing a beta-lactamase reporter gene under the control of an UAS response element was used to screen Tox21 10K compound library. The cytotoxicity of the Tox21 compound library against the ER-beta-bla cell line was tested in parallel by measuring the cell viability using CellTiter-Glo assay in the same wells.
Tox21 Assay Protocol Summary: ER-beta-UAS-bla HEK293T cells were dispensed at 2,000 cells/4 uL of assay medium containing 2% charcoal stripped FBS per well into black wall/clear-bottom 1536-well plates using a Multidrop Combi (ThermoFisher Scientific, Waltham, MA) dispenser. After the assay plates were incubated at a 37C and 5% CO2 for 6 hr, 23 nL of compounds dissolved in DMSO, positive controls or DMSO only was transferred to the assay plate by a Pintool station (Kalypsys, San Diego, CA), followed by addition of 1 uL (1nM as final concentration) of 17-beta-estradiol (E2) in assay medium using a Flying Reagent Dispenser (FRD, Aurora Discovery, San Diego, CA). The plates were incubated at 37C and 5% CO2 for 16 hr. Then 1 uL of LiveBLAzer B/G FRET substrate was added using a Flying Reagent Dispenser, the plates were incubated at room temperature for 2 hours, and fluorescence intensity was measured by an Envision plate reader (PerkinElmer, Shelton, CT). For cell viability readout that measures cytotoxicity, 4 uL/well of CellTiter-Glo reagent was added into the assay plates using a FRD. After 30 min incubation at room temperature, the luminescence intensity in the plates was measured using a ViewLux (PerkinElmer) plate reader.

| Structure (SMILES) | Potency |
| --- | --- |
| O=C(O)c1ccccc1OP(=O)(O)O | inactive |
| NC(=O)Nc1ccccc1 | inactive |
| COC(=O)c1cc(C(=O)OC)cc(S(=O)(=O)O)c1 | inactive |
| CCN(Cc1ccncc1)C(=O)C(CO)c1ccccc1 (stereo not given) | inactive |
| O=C(O)COc1nn(Cc2ccccc2)c2ccccc12 | inactive |
| C[C@H]1C[C@@H](O)CC(C)(C)C1 | inactive |
| NC(CSCC(=O)O)C(=O)O (stereo not given) | inactive |
| C1CN(CCOCCN2CCOCC2)CCO1 | inactive |
| OC[C@]1(O)OC[C@@H](O)[C@H](O)[C@@H]1O | inactive |
| CCOC(=O)c1ccc(C)cc1 | inactive |
| Nc1nc2c(ncn2COC(CO)CO)c(=O)[nH]1 | inactive |
| CO/N=C(/C(=O)N[C@@H]1C(=O)N2C(C(=O)OCOC(=O)C(C)(C)C)=C(C)CS[C@H]12)c1csc(N)n1 | inactive |
| O=c1cc(-c2ccccc2)oc2ccccc12 | inactive |
| COc1cc(C(=O)N2CCCCCCC2)cc(OC)c1OC | inactive |
| C1OCOCO1 | inactive |
| O=C1CC2CC1C1CCCC21 (stereo not given) | inactive |
| CCOC(=O)Nc1ccc(NCc2ccc(F)cc2)nc1N | inactive |
| COCCCOCCCOC | inactive |
| CCCc1cc(C(N)=S)ccn1 | inactive |
| Brc1c(NC2=NCCN2)ccc2nccnc12 | inactive |

| Structure (SMILES) | Potency |
| --- | --- |
| Cc1nc2c([nH]1)c(=O)n(C)c(=O)n2Cc1ccco1 | inactive |
| CCO/C([O-])=N/c1c[n+](N2CCOCC2)no1 | inactive |
| O=C(O)CCCl | inactive |
| NS(=O)(=O)c1cc2c(cc1Cl)NC(C1CC3C=CC1C3)NS2(=O)=O (stereo not given) | inactive |
| CCOC(C)(C)C | inactive |
| NC(=O)c1ccc(N)cc1 | inactive |
| CC(=O)OCC(=O)[C@@]1(O)CCC2C3CCC4=CC(=O)CC[C@]4(C)C3[C@@H](O)C[C@@]21C (stereo not given in full) | inactive |
| CC(C)NCCCC1(C(N)=O)c2ccccc2-c2ccccc21 | inactive |
| Cc1[nH]c(=O)c(C#N)cc1-c1ccc2nccn2c1 | inactive |
| N=c1nc(N2CCCCC2)cc(N)n1O | inactive |
| CCC(=O)OC(C)c1ccccc1 (stereo not given) | inactive |
| CC(C)(CC(=O)O)C(=O)O | inactive |
| COc1c(N2C[C@@H]3CCCN[C@@H]3C2)c(F)cc2c(=O)c(C(=O)O)cn(C3CC3)c12 | inactive |
| CC(=O)N(CC(O)CO)c1c(I)c(C(=O)NCCO)c(I)c(C(=O)NCC(O)CO)c1I (stereo not given) | inactive |
| CC(=O)c1ccccc1O | inactive |
| C=CCOCC(CC)(CO)COCC=C | inactive |
| O=C(O)Cc1ccc(CCNS(=O)(=O)c2ccc(Cl)cc2)cc1 | inactive |
| CC(C)(C)c1nnc(NS(=O)(=O)c2ccccc2)s1 | inactive |
| CC(C)NC(=O)NC(C)C | inactive |
| CC1(C)CO[C@@H](CC(=O)O)CN1 | inactive |
